Compounds with a hit are over-represented: about 2.8% of the library has one in this group of screens.
POLH inh: qHTS for Inhibitors of Polymerase Eta; DNA polymerase eta (Homo sapiens), Q9Y253; recombinant Pol eta, fluorescent DNA replication assay; Potency, µM (titrated, usually from 114 µM), for the others: at the highest dose activity change, negative = inhibition, actives largely listed as inhibitors; hit rate 1.2% among 390,000; also: potency is read from the fitted curve at half-maximal effect; % is scaled to controls: 0 for no effect and ±100 for the full control effect
Target sequence (Q9Y253 whole entry, looked up): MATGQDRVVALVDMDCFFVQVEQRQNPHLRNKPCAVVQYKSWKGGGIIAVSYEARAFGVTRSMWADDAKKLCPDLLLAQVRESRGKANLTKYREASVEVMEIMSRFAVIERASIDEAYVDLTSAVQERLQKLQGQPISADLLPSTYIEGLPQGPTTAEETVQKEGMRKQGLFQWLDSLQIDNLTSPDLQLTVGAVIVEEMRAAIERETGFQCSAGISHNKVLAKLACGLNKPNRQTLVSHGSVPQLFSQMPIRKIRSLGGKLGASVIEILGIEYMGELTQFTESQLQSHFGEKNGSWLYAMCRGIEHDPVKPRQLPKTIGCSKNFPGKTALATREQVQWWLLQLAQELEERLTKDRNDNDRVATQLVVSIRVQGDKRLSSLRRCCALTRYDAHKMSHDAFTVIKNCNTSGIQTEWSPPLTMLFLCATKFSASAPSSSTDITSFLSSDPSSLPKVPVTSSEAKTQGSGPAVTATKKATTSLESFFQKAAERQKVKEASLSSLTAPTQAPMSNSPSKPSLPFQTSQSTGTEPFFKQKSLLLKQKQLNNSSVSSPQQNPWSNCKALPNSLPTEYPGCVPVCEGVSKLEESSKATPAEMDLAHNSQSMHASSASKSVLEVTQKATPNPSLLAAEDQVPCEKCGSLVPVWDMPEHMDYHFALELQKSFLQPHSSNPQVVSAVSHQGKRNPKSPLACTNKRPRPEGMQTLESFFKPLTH
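Pol eta (10 nM) was preincubated with compounds for 15 min at room temperature, after which fluorescent replication substrate (50 nM final) was added to start the reaction. Fluorescence was read kinetically at 0 and 10 min.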
POLB inh: qHTS Assay for Inhibitors of DNA Polymerase Beta; P06746; Pol beta primer extension/strand displacement, fluorescence kinetic; Potency, µM (titrated, usually from 114 µM), for the others: top-dose activity change, negative = inhibition, usual class: inhibitors; hit rate 1.3% among 340,000; AID 485314, 2010; also: potency is read from the fitted curve at half-maximal effect; % is scaled to controls: 0 for no effect and ±100 for the full control effect
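Curves were derived by four-parameter Hill fits of normalized qHTS data. The kinetic fluorescent primer-extension read was taken at 0 and 10 min after 50 nM substrate, following a 15 min room-temperature preincubation of 10 nM enzyme with compounds.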
Pol kappa inh: qHTS for Inhibitors of Polymerase Kappa | DNA polymerase kappa (Homo sapiens), Q9UBT6 | purified Pol kappa, fluorescent DNA synthesis assay, 10 min | Potency, µM (series often up to 107 µM), for inactives: top-dose activity, negative = inhibition, actives largely listed as inhibitors | hit rate 0.53% among 400,000 | AID 588579, 2011; also: potency is read from the fitted curve at half-maximal effect; % is scaled to controls: 0 for no effect and ±100 for the full control effect
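First, compounds were pin-transferred onto 10 nM Pol kappa. After 15 min at room temperature, substrate was added to 50 nM final. Fluorescence was then measured kinetically at 0 and 10 min.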
PI5P4Ka inh: qHTS for Inhibitors of phosphatidylinositol 5-phosphate 4-kinase (PI5P4K); Phosphatidylinositol 5-phosphate 4-kinase type-2 alpha (Homo sapiens), P48426; PI5P4Kalpha enzyme, ADP-Glo luminescence, 60 min; stronger effect = lower value; max response, %; hit rate 1.2% among 330,000; AID 652105, 2013; active = max response of -50% or lower; inconclusive = between -30% and -50%; inactive = -30% or higher; also: value at the top dose of about 77 µM; % is scaled to controls: 0 for no effect and ±100 for the full control effect
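Luminescence from ADP-Glo served as readout of PI5P4Kalpha activity in a qHTS format. Reaction: enzyme, substrate, compound, ATP at 5 microM final, 60 min at RT.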
Pol iota inh: qHTS for Inhibitors of Polymerase Iota | DNA polymerase iota (Homo sapiens), Q9UNA4 | Pol iota fluorescent replication assay, 10 min | Potency, µM (series often up to 115 µM), for the others: top-dose activity, negative = inhibition, usual class: inhibitors | hit rate 1% among 390,000; also: potency is read from the fitted curve at half-maximal effect
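Fluorescent replication assay read twice, at 0 min and 10 min after adding 50 nM (final) substrate. Enzyme (10 nM) and compounds were first incubated 15 min at room temperature; enzyme-free buffer wells were negative controls.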
WRN inhibitor: qHTS for Inhibitors of WRN Helicase; Bifunctional 3'-5' exonuclease/ATP-dependent helicase WRN (Homo sapiens), Q14191; hit rate 0.46% among 360,000; Potency, µM (series often up to 114 µM), for the others: top-dose activity change, negative = inhibition, actives largely listed as inhibitors; AID 651768, 2012; WRN helicase unwinding, fluorescent forked duplex, kinetic; also: potency is read from the fitted curve at half-maximal effect; % is scaled to controls: 0 for no effect and ±100 for the full control effect; nearly all actives have a fitted effect of over 55% in size
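Primary qHTS, 1536-well format. 20 nM WRN + compound, 15 min RT; start with 100 nM forked fluorophore/quencher duplex, 2 mM ATP (final); kinetic read ex 525/em 598 nm.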
The depositor's hits bear a star; ? = inconclusive; . = not tested or not shown; ! = not confirmed by another sample; [ ] = remark or other dose. Unless noted, calls follow the shape of the dose curve; as a rule, active = well fitted curve in the direction sought with a large enough effect; inconclusive = small, poorly fitted or top-dose-only effect, or another doubt; inactive = no such curve, though single readings can be large; an effect the other way counts as inactive or inconclusive.

SMILES	POLH inh	POLB inh	Pol kappa inh	PI5P4Ka inh	Pol iota inh	WRN inhibitor
COc1ccccc1CNC(=O)COc1cc(=O)n(C)c2ccccc12	-12%	1%	-3%	.	1%	.
COc1ccccc1NS(=O)(=O)c1cccc(-n2c(O)c(C=Nc3ccccc3C(=O)O)c3ccccc3c2=O)c1	20µM*	56µM*	-42%	-69*	?	50µM*
COc1ccc(C2C(=O)N(C3CCCCCC3)CC(=O)N2CCc2ccc(OC)c(OC)c2)cc1 (centres undefined)	-13%	1%	3%[60.1 µM]	.	14%	.
COc1ccc(Cn2c(/C=C/c3ccccc3)nc3ccccc32)cc1	-1%	29%	-12%	.	-11%	-8%
CC(/C=C1\SC(=S)N(CCCC(=O)Nc2ccc(C(=O)O)c(O)c2)C1=O)=C\c1ccccc1	?	?	?	?	?	-33%
CC(=O)[C@]1(O)Cc2c(O)c3c(c(O)c2[C@@H](O[C@H]2C[C@H](N)[C@H](O)[C@H](C)O2)C1)C(=O)c1c(O)cccc1C3=O	.	.	10µM*	.	.	.
CC(=O)Nc1ccc(Nc2nc3c(S(=O)(=O)c4cccc(Cl)c4)nnn3c3ccsc23)cc1	79µM*	39%	-1%	.	6%	.
O=C(COc1ccccc1F)OCc1cc(=O)n2nc(-c3cccs3)sc2n1	-28%	32µM*	-16%	.	?	.
Cc1cccc(N2CCN(S(=O)(=O)c3ccc4c(c3)C(C(C)C)C(=O)N4)CC2)c1C (centres undefined)	-6%	-7%	-8%	.	?	.
C(=C\c1ccnc2ccccc12)/c1cccnc1	.	.	3%	.	1%	.
O=C(Nc1cccc(NC(=O)c2ccc(Br)o2)n1)c1ccc(Br)o1	?	26%	-11%	.	14µM*	?
O=c1c(-c2ccco2)nc2ccccc2n1C(CCc1ccccc1)c1nc2ccccc2[nH]1 (centres undefined)	.	.	.	-73*	.	-13%
N#Cc1nc(N2CCCC2)nc(N(c2ccccc2)c2ccccc2)n1	.	.	-1%	.	17%	.
O=S(=O)(NCCc1csc2nc(-c3ccccc3)nn12)c1cccs1	-18%	0%	2%[60.1 µM]	.	-6%	.
Cc1cccc(CNC(=O)Cc2ccc(NC(=O)N3CCCCc4ccccc43)cc2)c1	-21%	16%	0%	.	30%	.
CC(Oc1ccccc1)C(=O)Nc1ccc(S(=O)(=O)N2CCN(C)CC2)cc1 (centres undefined)	-14%	.	-1%	-4	9%	9%
COc1cc(O)c2c(c1)oc(=O)c1c3cc(O)c(O)cc3oc21	.	.	0.75µM*	.	.	.
CN1c2ccccc2C(C)(C)C12C=Nc1c(cc(N3CCOCC3)c3ccccc13)O2 (centres undefined)	1%	3%	-20%	5	3.5µM*	-23%
CC(=O)Nc1ccc(S(=O)(=O)NC2(C(F)(F)F)C(=O)Nc3c2c(=O)[nH]c(=O)n3-c2ccc(C)c(C)c2)cc1 (centres undefined)	-3%	-1%	-16%	.	12%	.
O=C(CSc1nc2sc3c(c2c(=O)n1-c1ccccc1)CCCC3)N/N=C/c1ccc(C(=O)O)cc1	?	?	?	-11	40µM*	1%[11.6 µM]
COc1ccc(OC)c2c(/C=C/c3c(C)[nH]c4ccccc34)ccnc12	.	.	-18%	.	12%	.
CCOc1ccc(NC2=CC(=O)C(=O)c3ccccc32)cc1	40µM*	.	-4%	-2	35µM*	-15%
COCCSc1nc2c([nH]c3ccccc32)c(=O)n1-c1ccc(OC)c(OC)c1	-17%	-3%	-4%[60.1 µM]	.	0%	.
O=C(Cc1cc(=O)[nH][nH]1)N/N=C/C(Cl)=C/c1ccccc1	?	50µM*	-30%	?	3.2µM*!	-2%[11.6 µM]
Cc1nc2cc(N=NC3=C(O)CCCC3=O)ccc2s1	-16%	-26%	-28%	-23	50µM*	-5%
SMILES	POLH inh	POLB inh	Pol kappa inh	PI5P4Ka inh	Pol iota inh	WRN inhibitor
CCCCCCCCCCCCCCCCCCN(CCCCCCCCCCCCCCCCCC)c1ccccc1	.	.	-22%	.	-23%	.
CCc1ccccc1S(=O)(=O)Cc1ccc(C(=O)NCCc2ccc(C)cc2)o1	-14%	-3%	-9%	.	4%	.
O=C(Cn1c(=O)c2cccn2c2ccc(F)cc21)NCc1cccc(Cl)c1	1%	-3%	6%	.	-23%	.
Cc1ccc(Nc2nnc(SC/C(O)=C(\C#N)c3nc4ccccc4[nH]3)s2)c(C)c1	32µM*	-13%	-30%	-60*	?	-26%
CC(C)OC(C)C	.	.	4%[60.1 µM]	.	.	.
CC1=NN(c2ccccc2)C(=O)C1N=Nc1ccc(N)cc1 (centres undefined)	-5%	22µM*	-11%	-9	?	-17%
O=C(C[N+]12CCCc3cccc(c31)CCC2)c1ccccc1	.	.	-9%	.	15%	.
Cc1ccc2onc(CC(=O)N3CCN(c4ccccc4)CC3)c2c1	-13%	10%	-14%	.	-3%	.
COc1ccc(NC(=O)CCc2nnc3ccc(NCc4ccco4)nn23)cc1	5%	-17%	-7%	-1	13%	-3%
CC1=C(C(=O)OC(C)C)C(c2ccc(F)cc2)NC(=O)N1 (centres undefined)	-11%	11%	-4%	.	17%	-3%
COC(=O)c1ccc(O)cc1	-16%	35%	-4%	2	137%	-5%
